# Assay outcomes from PubChem.
# In the library only some 10% were active in any assay of this set; here they are far more common.
# BAZ2B block: qHTS Assay for Inhibitors of BAZ2B. Bromodomain adjacent to zinc finger domain protein 2B (Homo sapiens), Q9UIF8. AlphaScreen BAZ2B-H3K14Ac peptide displacement. Potency, µM (highest dose often 114 µM), most hits filed as inhibitors. 360,000 tested, 4.4% active. AID 504333, 2011; note: nearly all actives have a fitted effect of over 60% in size
#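 Compounds, titrated to a top concentration of 110 uM, were incubated 30 min at room temperature with preformed BAZ2B/acetyl-K14 H3 peptide complex (50 nM each). Proximity signal was measured by AlphaScreen after 20 min with beads.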
# HP1b binding inh: HTS for Inhibitors of HP1-beta Chromodomain Interactions with Methylated Histone Tails | AlphaScreen HP1-beta / biotin-H3K9me3 peptide binding | 390,000 tested, 0.56% active | Potency, µM (top dose mostly 114 µM), most hits filed as inhibitors; note: nearly all actives have a fitted effect of over 70% in size
# Target sequence (P83916 whole entry, looked up): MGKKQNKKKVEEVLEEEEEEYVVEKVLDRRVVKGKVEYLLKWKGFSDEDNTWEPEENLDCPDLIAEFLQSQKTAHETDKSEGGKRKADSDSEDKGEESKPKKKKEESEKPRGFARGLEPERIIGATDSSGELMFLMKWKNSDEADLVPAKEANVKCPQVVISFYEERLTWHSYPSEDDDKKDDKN
#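 HP1-beta protein (50 nM final) preincubated 30 min at room temperature with biotinylated H3(1-18)K9me3 peptide (50 nM) in PBS pH 7.4, 0.01% Tween-20, then compound added for 30 min. AlphaScreen streptavidin donor/nickel chelate acceptor beads (10 ug/mL final), 30 min dark, luminescence read.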
# CtBP-E1A inh: qHTS Assay for Inhibitors of the CtBP/E1A Interaction; CtBP / adenovirus E1A interaction (AlphaScreen); AlphaScreen GST-E1A/His-CtBP binding, 1536-well; active compounds read low; activity change, % (no concentration beside the values); 340,000 tested, 0.49% active; in the data active = activity change below about -65%; inconclusive = mostly about -30% to -63%
#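 Homogeneous bead-based format: GST-tagged E1A captured on glutathione donor beads, His-tagged CtBP on nickel acceptor beads; compounds precede bead addition by 2 h at 37 °C.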
# G9a block: qHTS Assay for Inhibitors of Histone Lysine Methyltransferase G9a | Histone-lysine N-methyltransferase EHMT2 (Homo sapiens), Q96KQ7 | G9a H3K9 monomethylation, AlphaScreen, 2 h | Potency, µM (highest dose often 102 µM), most hits filed as inhibitors | 350,000 tested, 8.8% active | AID 504332, 2011; note: nearly all actives have a fitted effect of over 75% in size
# Target sequence (Q96KQ7 913-1193 limits assumed): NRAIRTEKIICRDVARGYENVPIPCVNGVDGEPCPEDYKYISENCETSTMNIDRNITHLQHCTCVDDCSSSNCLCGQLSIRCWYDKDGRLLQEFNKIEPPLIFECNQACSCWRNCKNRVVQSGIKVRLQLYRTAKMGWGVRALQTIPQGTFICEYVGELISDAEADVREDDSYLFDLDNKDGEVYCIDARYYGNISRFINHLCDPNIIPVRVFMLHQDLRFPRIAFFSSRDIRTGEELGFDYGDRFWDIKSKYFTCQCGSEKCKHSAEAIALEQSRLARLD
#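 G9a (20 nM) preincubated 15 min RT with compounds, then 500 nM biotinylated H3K9 peptide and 20 uM SAM added; 2 h RT reaction. Monomethyl-H3K9 product detected by AlphaScreen with anti-H3K9me1 antibody, streptavidin donor and anti-rabbit IgG acceptor beads.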
# JMJD2A Tudor inh: qHTS Assay for Inhibitors of JMJD2A-Tudor Domain | Lysine-specific demethylase 4A (Homo sapiens), O75164 | AlphaScreen JMJD2A-Tudor / H3K4me3 peptide binding | Potency, µM (highest dose often 114 µM), hits mostly inhibitors | 390,000 tested, 4.4% active; note: nearly all actives have a fitted effect of over 50% in size
# Six1-Eya2 inh: qHTS Assay for Inhibitors of the Six1/Eya2 Interaction | Homeobox protein SIX1 (Homo sapiens) + Protein phosphatase EYA2 (Homo sapiens), … | AlphaScreen GST-Six1/His-Eya2 binding, biochemical; active compounds read low | activity change, % (concentration not given with the values) | 360,000 tested, 0.56% active; in the data active = activity change below about -65%; inconclusive = mostly about -30% to -63%
#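 Six1/Eya2 binding was read as AlphaScreen signal after compounds were pinned into GST-Six1 plus His-tagged Eya2 (5X stock 250/500 nM) in pH 8.0 Tris/NaCl/TCEP buffer, beads added, then incubated 1 h, 37 C, dark.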
# A number is an active result; n = inactive; u = inconclusive; x = no result shown; ! = not active in a repeat; [ ] = another dose, or the depositor's remark. Unless noted, calls come from the whole dose curve; as a rule, active = well fitted inhibition curve with a large enough effect; inconclusive = small, poorly fitted or top-dose-only effect; inactive = no such curve, though single readings can be large or run the other way.
SMILES,BAZ2B block,HP1b binding inh,CtBP-E1A inh,G9a block,JMJD2A Tudor inh,Six1-Eya2 inh
O=C(Cn1cnc2cc([N+](=O)[O-])ccc2c1=O)Nc1ccc2c(c1)OCO2,u,n,n,40µM,n,n
Cc1ccc(Cl)cc1N1CCN(C(=O)c2ccc3c(c2)CCN3S(=O)(=O)c2ccccc2)CC1,n,n,x,n,n,x
Cc1ccc(C(CC(=O)Nc2ccc(C)cc2C)N2Cc3ccccc3C2=O)cc1 (stereo not drawn),u,n,x,n,n,x
O=C1SC(SCc2ccccc2)=N/C1=C\c1ccco1,13µM,u,n,13µM,56µM,n
O=S(=O)(/N=C(/Sc1ccccc1)c1ccccc1)c1ccc(Cl)cc1,x,n,x,x,n,x
COC(=O)C1=C(C)N(c2ccc(Cl)cc2)/C(=C/c2cccs2)C1=O,n,n,n,n,n,n
Cc1ccccc1CSc1nnc(-c2ccco2)n1Cc1ccco1,50µM,n,n,n[0.501 µM],u,n
Cc1cc(/C=C2\SC(=S)NC2=O)c(C)n1C,45µM,n,n,40µM,45µM,u
CCOC(=O)c1[nH]c2ccc(C)cc2c1N,n,n,n,1.8µM,u,n
O=S(=O)(c1ccccc1)c1nc(-c2cccs2)oc1N1CCCCC1,35µM,n,x,u,n,x
O=C(NC(=S)Nc1nc(-c2ccc([N+](=O)[O-])cc2)cs1)c1ccco1,n,n,n,25µM,n,n
CCOC(=O)C12CC1/C(=N/O)c1ccccc1O2 (stereo not drawn),x,x,x,n,x,x
N#Cc1ccccc1NC(=O)CSc1nc(-c2ccccc2)cc(C(F)(F)F)c1C#N,n,n,x,n,n,x
COCCCn1c(=O)/c(=C\c2ccccc2OC(C)C)s/c1=C(/C#N)C(=O)Nc1ccc(C(=O)O)cc1,50µM,n,n,45µM,u,n
CCc1cc2c(nc1CC)CCN(CC/C(C)=N/O[C@@H](C)c1cc(-c3c(C)cc(C)cc3C)no1)C2,u,x,x,35µM,x,x
CC1CCc2c(nc3ncnn3c2NCCN(C)C)C1 (stereo not drawn),n,n,n,4µM,56µM,n
COc1ccc(NC(=O)CSC2=Nc3ccccc3C3=NC(CC(=O)NCc4ccco4)C(=O)N23)cc1 (stereo not drawn),n,n,x,n,n,x
COc1ccc(CCNC(=O)CCCCn2c(=O)c3ccccc3n(Cc3cccc(C)c3)c2=O)cc1OC,n,n,x,n,n,x
Cc1c(NC(=O)CSc2nc3ccccc3s2)c(=O)n(-c2ccccc2)n1C,n,n,n,50µM,n,n
COc1ccc2nc(SCC(=O)Nc3c(C)cccc3C)[nH]c2c1,n,n,n,n[12.7 µM],n,n
Cc1cc2n(n1)SC(Nc1ccccc1)N2 (stereo not drawn),n,u,n,1.8µM,7.9µM,n
CSc1cccc(NC(=O)C2C3C=CC4(O3)C2C(=O)N(CCN2CCOCC2)C4C(=O)NC2CCCCC2)c1 (stereo not drawn),n,n,n,50µM,n,n
CC(C)c1ccc(N2C(=O)CS(=O)(=O)C23C(=O)N(Cc2cccc(F)c2)c2ccccc23)cc1 (stereo not drawn),n,n,x,n,n,x
C=CCn1c(CSc2nnc(-c3ccccc3)n2C)n[nH]c1=S,n,n,n,x,10µM,n
O=C(COc1ccccc1)N(Cc1cccnc1)c1nc2c(F)cccc2s1,n,n,x,n,n,x
SMILES,BAZ2B block,HP1b binding inh,CtBP-E1A inh,G9a block,JMJD2A Tudor inh,Six1-Eya2 inh
CS(=O)(=O)Nc1ccccc1Oc1ccccc1,n,n,n,n,n,n
CCc1ccc(C(=O)COC(=O)C(Cc2c[nH]c3ccccc23)NC(=O)c2ccc(Br)cc2)cc1 (stereo not drawn),n,n,x,n,n,x
CCN(CC)c1cc(C)c2cc(NC(=O)/C=C/c3ccccc3OC(C)C)ccc2n1,n,n,x,n,n,x
NS(=O)(=O)c1ccc(CCNCC(=O)N2CCC(Cc3ccccc3)CC2)cc1,56µM,n,n,x,n[11.4 µM],n
Cn1c(=O)c2nc3ccc(NC(=O)C(F)(F)F)cc3nc2n(C)c1=O,n,n,x,n,n,x
CCc1cc2cc3c(cc2nc1SCC(=O)N1CCN(C(=O)c2ccco2)CC1)OCO3,n,n,n,n,u,n
O=C(c1cccs1)n1cc(C(=S)N2CCOCC2)c2ccccc21,u,n,n,28µM,u,n
O=C(NC(=S)Nc1ccc2c(c1)OCCO2)c1ccco1,u,n,n,70.8µM,u,n
CN1CCN(C(=O)C(=O)Nc2c3c(nn2-c2cccc(Cl)c2)CSC3)CC1,n,n,x,n,n,x
CCCCCn1c(SCCc2ccccc2)nc2c1c(=O)[nH]c(=O)n2C,n,n,n,n,n,n
Cc1ccc(C2CC(C(F)(F)F)n3ncc(C(=O)NCc4ccco4)c3N2)cc1 (stereo not drawn),u,n,n,44.7µM,u,n
CC1CCN(S(=O)(=O)c2ccc3c(c2)N(C)C(=O)CC(=O)N3C)CC1,n,n,n,28µM,n,n
COc1ccc2c(c1)-c1nc(/N=C/c3ccc(O)c(OC)c3)sc1CC2,u,u,n,u,u,n
CC1(C)CC(=O)C(N=Nc2cc(Cl)c(Cl)c(Cl)c2)=C(O)C1,u,u,n,u,u,n
CCCCCNC(=O)C1CCC(Cn2c(=O)c3sccc3n(CC)c2=O)CC1 (stereo not drawn),n,n,x,n,n,x
COc1ccccc1/C=C/C=N/n1c(-c2ccccc2)n[nH]c1=S,n,n,n,x,n,n
CCN1CCN(S(=O)(=O)c2ccc(OC)cc2)CC1,n,n,n,n,n,n
CCc1ccc(NC(=O)c2cc3c([nH]c2=O)CC(C)(C)CC3=O)cc1,n,n,x,n,n,x
O=C(O)c1c[nH]c2ccc(F)cc2c1=O,56µM,n,n,18µM,79µM,n
CCOc1ccc2c(c1)c(=O)c(S(=O)(=O)c1ccc(CC)cc1)cn2Cc1cccc(Cl)c1,n,n,x,n,n,x
C=CCn1c(CC(=O)OC)csc1=Nc1ccc(C(C)=O)cc1,u,n,n,u,n,n
CC(C)c1nnc(NC(=O)c2cnccn2)s1,40µM,n,n,u,1.1µM,n
Cc1ccccc1NS(=O)(=O)c1cc2c(cc1C)N(C)CCO2,u,n,n,n,n,n
Cc1nc(Oc2ccccc2C)c2oc3ccccc3c2n1,n,n,x,n,n,x
CN(c1ccc(F)cc1)S(=O)(=O)c1ccc(Cl)c(C(=O)NCC(c2ccco2)N2CCCCC2)c1 (stereo not drawn),56µM,n,n,28µM,u,n
SMILES,BAZ2B block,HP1b binding inh,CtBP-E1A inh,G9a block,JMJD2A Tudor inh,Six1-Eya2 inh
Fc1ccccc1N1CCN(CCCc2ccccc2)CC1,u,u,n,35µM,22µM,n
O=[N+]([O-])c1cnccc1Nc1ccc(F)cc1,n,n,n,n,n[11.4 µM],n
Cc1ccc(C(=O)NCC(=O)OC(C)C(=O)Nc2ccccc2[N+](=O)[O-])s1 (stereo not drawn),x,n,n,x,n,n
CC1(c2ccccc2)CC(C)(C)N2C(=O)C3(C(C#N)=C(N)Oc4cc(O)ccc43)c3cccc1c32 (stereo not drawn),n,u,n,n,u,n
O=C(O)CN1C(=O)/C(=C\c2ccccc2OCc2ccc(Cl)cc2Cl)SC1=S,u,n,n,31.6µM,56.2µM,n
CNCc1ccccc1Sc1ccc(O)c(O)c1,u,u,n,13µM,79µM,n
O=C1c2ccccc2C(=O)C1c1nccc2ccccc12,n,n,n,n[12.7 µM],n,n
